Screening results: PubChem BioAssay, several laboratories
KLK7 zymogen act: proKLK7 zymogen activators, primary screen, biochemical, fluorescence intensity. purified proKLK7, EDANS-DABCYL substrate fluorescence; 100% is mature enzyme control, 0% vehicle. activation, % at 7 µM. Kallikrein-7 (Homo sapiens), P49862. actives 0.9% (n = 370,000);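 active = activation above the mean of all tested compounds plus 3 SD, computed per campaign excluding outliers beyond control limits, cut at about 13% in these data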
Target sequence (P49862 whole entry, looked up): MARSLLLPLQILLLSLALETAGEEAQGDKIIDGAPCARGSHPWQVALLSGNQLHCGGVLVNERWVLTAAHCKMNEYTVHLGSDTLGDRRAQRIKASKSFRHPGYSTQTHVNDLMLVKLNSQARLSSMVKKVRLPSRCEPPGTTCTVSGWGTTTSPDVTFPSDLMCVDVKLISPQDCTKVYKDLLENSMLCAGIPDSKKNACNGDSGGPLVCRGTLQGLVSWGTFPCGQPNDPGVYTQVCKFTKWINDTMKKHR
ADAM10 inh: human ADAM10 inhibitors, primary screen, biochemical, QFRET, HTS | Disintegrin and metalloproteinase domain-containing protein 10 (Homo sapiens), O14672 | recombinant ADAM10, EDANS/DABCYL FRET peptide cleavage, 3 h | inhibition, % at 7 µM | actives 0.62% (n = 370,000);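 active = inhibition above a per-campaign cutoff equal to the mean of compounds falling between control-based bounds plus 3 SD, cut at about 20% in these data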;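 note: 0% = DMSO wells while the 100% control is not disclosed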
Ecoli rRNA inh: reduced GFP signal of wild-type E. coli, primary screen, bacterial rRNA inhibitor project, GFP/RFP fluorescence, OD600, single point | E. coli WT GFP vs humanized-ribosome RFP mutants, 24 h; stronger effect = lower value; DMSO median 0, no signal -100 | GFP signal change (wild-type ribosome), % (concentration not given with the values) | actives 1.6% (n = 350,000) | AID 720706, 2013;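 active = significant combined selectivity score with lowered wild-type GFP, culture density cut under 30%, mutant RFP and density less affected; inactive = any of these conditions unmet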
ADAM17 inh: ADAM17 inhibitors, primary screen, biochemical, QFRET; inhibition, % at 6.95 µM; actives 0.83% (n = 370,000); Disintegrin and metalloproteinase domain-containing protein 17 (Homo sapiens), P78536; recombinant ADAM17, EDANS/DABCYL FRET peptide cleavage;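 active = inhibition above the mean of compounds lying between control limits plus 3 SD, set per campaign, cut at about 8.5% in these data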;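 note: 0% = DMSO-only wells as the low control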
FGF22 binding: binders of human FGF22 protein, primary screen, FGF22 synaptogenesis inhibitor project, biophysical, thermal shift, single point | recombinant FGF22 thermal shift, SYPRO orange fluorescence; percent of sucrose octasulfate shift, DMSO zero | actives 1.5% (n = 340,000) | AID 651658, 2012 | activity (Tm shift, normalised), % at 9.99 µM;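 active = mean Tm shift, scaled 0 neutral to 100 positive control, at about 1.3% or above, every replicate too, limit read from the data; inconclusive = no clear call, values can overlap the other calls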
Target sequence (Q9HCT0 whole entry, looked up): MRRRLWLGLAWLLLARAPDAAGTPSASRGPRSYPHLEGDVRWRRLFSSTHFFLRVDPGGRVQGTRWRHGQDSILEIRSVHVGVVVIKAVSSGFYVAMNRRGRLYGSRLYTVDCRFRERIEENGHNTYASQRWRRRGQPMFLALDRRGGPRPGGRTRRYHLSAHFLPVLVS
AID977621: growth inhibition of wild-type GFP E. coli, dose response, H69 mutant RFP, cherry-pick | shares compounds with Ecoli rRNA inh | E. coli wild-type GFP strain growth, fluorescence, 24 h | activity change, negative = inhibition at 50 µM | 1,900 tested, under 10 active | AID 977621, 2014;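 active = Wild-type ribosome reporter drop at least double the humanized mutant ribosome reporter drop, growth loss under a set limit; inconclusive = no clear call, values can overlap the other calls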;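 note: wild-type GFP and H69 mutant RFP strains grown together 50/50 in each well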
AID977628: E. coli growth inhibition, wild-type GFP versus h24 humanized RFP strain, dose response, h24 mutant RFP vs wild-type GFP, cherry-pick | E. coli WT GFP strain growth, fluorescence, 24 h | AID 977628, 2014 | activity change, negative = inhibition at 50 µM | 1,900 tested, under 10 active | shares compounds with Ecoli rRNA inh;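 active = compound lowering the normal-ribosome reporter at least twice as much as the humanized-ribosome reporter, growth loss under a set limit; inconclusive = no clear call, values can overlap the other calls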;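 note: wild-type GFP and h24 humanized RFP strains co-cultured 1 to 1 per well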
Active calls of the source: *; ? = inconclusive; · = no result shown; ! = a repeat was not active. Shown are actives, neighbours in structure and some others; about 3.8% of the full set was active somewhere.

SMILES | KLK7 zymogen act | ADAM10 inh | Ecoli rRNA inh | ADAM17 inh | FGF22 binding | AID977621 | AID977628
Fc1ccccc1C1CCN(Cc2nc(CC3CC3)no2)C1 (centres undefined) | -0.1 | -20.4 | -18.3* | -9.1 | 0.3 | -2.55 | -5.49
Cc1ccc(-n2cc(CNCCN3CCOC3=O)c(-c3ccc(F)cc3)n2)cc1 | -0.3 | 0.9 | -18.3* | -6.1 | 0.1 | -14.4 | ?
COc1ccc(NC(=O)CN(c2ccccc2OC)S(=O)(=O)c2cccs2)cc1Cl | 0.4 | 7.7 | -17.0* | 7.5 | 0.0 | -11.1 | ·
OC[C@H]1[C@@H](c2ccc(-c3ccccc3F)cc2)[C@H]2CN(Cc3cccnc3)CCCCN21 | · | · | 5.9 | · | 0.0 | · | ·
COc1ccc(NC(=O)N(C)C[C@@H]2Oc3ccc(NC(=O)Cn4cnnn4)cc3C(=O)N([C@@H](C)CO)C[C@@H]2C)cc1 | · | · | 2.0 | · | 0.2 | · | ·
O=C(CSc1ccccc1)NCCCc1ccccc1 | -0.1 | 0.9 | -23.1* | -0.8 | -0.1 | -5.57 | ?
CC(=O)Nc1ccc(S(=O)(=O)Nc2cccc(-c3nc4cc(C)ccc4o3)c2)cc1 | 0.2 | 5.5 | -17.5* | -1.2 | 0.3 | -3.93 | ·
COc1ccc([C@H]2C[C@H](O)C[C@@H](CCn3cc(-c4ccccc4)nn3)O2)cc1 | 0.6 | -10.8 | -22.1* | -3.2 | -0.1 | · | -6.95
CCn1c(SCC(=O)Nc2ccc(OC)cc2)nc2nc3c(cc2c1=O)CCCC3 | 0.2 | 7.0 | -27.9* | -1.9 | -0.1 | 0.299 | ?
COc1cc(NC(=O)C2CCCCC2)c(OC)cc1NC(=O)c1ccco1 | 0.3 | -9.8 | · | -3.7 | · | · | ·
CS(=O)(=O)N1CCc2cc(C(=O)Nc3ccc(Cl)cc3)ccc21 | -0.1 | -1.5 | 8.7 | 2.7 | · | · | ·
N#Cc1c(-c2ccc(Cl)cc2)cc(-c2ccccc2)nc1SCC(=O)O | -0.2 | -4.4 | -49.2 | 1.3 | -0.2 | · | ·
O=C(COc1cccc2c1CCN(Cc1ccc(Br)cc1)C2=O)N1CCOCC1 | -0.2 | 1.8 | -27.8* | -3.9 | 42.6 | 7.3 | -5.11
Cc1cccc(C(=O)NCC(=O)N2CC=C(c3ccccc3)CC2)c1 | 0.2 | -3.3 | -30.5* | 2.9 | 0.0 | 0.374 | ?
CC(=O)Nc1ccc2c(c1)CC(=O)N(C)C[C@H](C)[C@@H](CN(C)S(C)(=O)=O)O2 | · | · | 0.6 | · | · | · | ·
CC(CCC(=O)O)C1CC[C@@]2(C)C3C(=O)CC4C(C)(C)C(O)CC[C@]4(C)C3C(=O)C[C@]12C (some centres undefined) | -0.2 | -1.3 | -21.5* | -2.0 | -0.1 | -19.9 | ·
N#Cc1ccc(-c2ccc(C3[C@H]4CNC[C@@H]3N4S(=O)(=O)c3ccc(-c4ccccc4)cc3)cc2)cc1 (some centres undefined) | · | · | -18.2* | · | -0.3 | -5.37 | ·
Cc1ccc(-n2nnnc2SCC(=O)NC2CCCc3ccccc32)cc1 (centres undefined) | 0.6 | 1.7 | -30.0* | 0.0 | 0.0 | 2.92 | ·
Cc1cc2nc(-c3ccc4c(c3)CCC4)ccn2n1 | 2.8 | -23.4 | -30.6* | -8.4 | 0.1 | · | ?
CCc1nc2ccccc2c(C(=O)OCC(=O)NC(=O)c2cccn2C)c1C | -0.3 | -3.3 | -24.5* | -1.2 | -0.4 | ? | -4.09
CCOC(=O)Cc1nnc(NC(=O)CSc2nc3ccccc3[nH]2)s1 | 0.5 | -2.4 | -16.9* | -9.0 | 0.3 | · | -15.6
